# From the supplement of paper PMC12024529
# System: HEK293 WT BDD-FVIII-Gluc
# Experiment: secreted FVIII-Gluc luciferase Z-score vs DMSO control; higher = more FVIII-Gluc secretion
# Details: 5 µM
# Protocol: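 Natural plant-compound library (480 compounds, ST catalogue IDs) screened on HEK293 cells stably expressing WT BDD-FVIII-Gaussia luciferase fusion at 5 µM. Secreted Gluc activity in the medium is given as a Z-score relative to DMSO controls.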
row,SMILES,secreted FVIII-Gluc luciferase Z-score
1,CN1C[C@H](C(=O)N[C@]2(C)O[C@@]3(O)[C@@H]4CCCN4C(=O)[C@H](Cc4ccccc4)N3C2=O)C[C@@H]2c3cccc4[nH]cc(c34)C[C@H]21,0.0715
2,C[C@]12CC[C@H](O)C[C@H]1CC[C@@H]1[C@@H]2C[C@@H](O)[C@]2(C)[C@@H](C3=CC(=O)OC3)CC[C@]12O,-7.45
3,C=C[C@H]1CN2CCC1C[C@@H]2C(O)c1ccnc2ccccc12 (stereo not given in full),0.484
4,O=c1cccc2n1CC1CC2CN(CCO)C1 (stereo not given),0.624
5,CN1CCc2cc3c(cc2[C@H]1[C@@H]1OC(=O)c2c1ccc1c2OCO1)OCO3,0.754
6,CC1=C2C3OC(=O)C(C)C3CC[C@@]2(C)C=CC1=O (stereo not given in full),0.0932
7,O=CN1C[C@@H]2C[C@H](C1)c1cccc(=O)n1C2,0.583
8,CC1(C)S[C@@H]2[C@H](N)C(=O)N2[C@H]1C(=O)O,-1.19
9,COc1cc2c(cc1O)C[C@H]1c3c(cc(OC)c(O)c3-2)CCN1C,0.61
10,CC1=NCCc2c1[nH]c1cc(O)ccc21,-0.262
11,COc1ccc(CC2c3cc(OC)c(OC)cc3CCN2C)cc1OC (stereo not given),-1.36
12,C=C1C/C(=C/C)C(=O)O[C@@H]2CCN3CC=C(COC(=O)[C@]1(C)O)[C@H]23,0.649
13,CNC(=O)Oc1ccc2c(c1)C1(C)CCN(C)C1N2C (stereo not given),0.602
14,O=C1C=C2C=C[C@@H]3C[C@@]2(O1)[C@H]1CCCCN31,0.666
15,COc1ccc2c(c1O)-c1c(OC)c(OC)cc3c1C(C2)N(C)CC3 (stereo not given),0.615
16,CC1=CC(=O)c2c(O)cccc2C1=O,-2.68
17,CN(C)[C@@H]1C(=O)C(C(N)=O)=C(O)[C@@]2(O)C(=O)C3=C(O)c4c(O)cccc4[C@@](C)(O)[C@H]3[C@H](O)[C@@H]12,0.919
18,CN1Cc2c(ccc3c2OCO3)C2C(O)Cc3cc4c(cc3C21)OCO4 (stereo not given),-5.22
19,CC[C@H]1C2C[C@H]3[C@@H]4N(C)c5ccccc5[C@]45C[C@@H](C2[C@H]5O)N3[C@@H]1O (stereo not given in full),0.504
20,CN1[C@@H]2CC[C@H]1CC(OC(=O)C(CO)c1ccccc1)C2 (stereo not given in full),-0.395

row,SMILES,secreted FVIII-Gluc luciferase Z-score
1,COc1ccc2c(c1O)-c1c(OC)c(OC)cc3c1[C@H](C2)N(C)CC3,0.32
2,CC(=O)c1c(O)c(C)c(O)c(Cc2c(O)c3c(c(C(=O)/C=C/c4ccccc4)c2O)OC(C)(C)C=C3)c1O,-1.16
3,COc1ccc(CC2NCC(O)C2OC(C)=O)cc1 (stereo not given),-4.62
4,COc1cc2c(cc1OC)-c1c(OC)c(OC)c(C=O)c3c1[C@H](C2)N(C)CC3,0.0709
5,C[C@@H](CO)NC(=O)[C@@H]1C=C2c3cccc4[nH]cc(c34)C[C@H]2N(C)C1,0.475
6,COc1ccc2c(c1OC)C(=O)O[C@H]2[C@@H]1c2cc3c(cc2CCN1C)OCO3,0.0229
7,COc1ccn(C)c(=O)c1C#N,-0.599
8,COc1ccc(Cc2nccc3cc(OC)c(OC)cc23)cc1OC,-0.721
9,CN1C[C@@H](CO)C=C2c3cccc4[nH]cc(c34)CC21 (stereo not given in full),0.731
10,CC1CCC2C(C)C(=O)OC3OC4(C)CCC1C32OO4 (stereo not given),-0.111
11,CCC1CN2CCc3cc(OC)c(OC)cc3[C@@H]2C[C@@H]1C[C@H]1NCCc2cc(OC)c(OC)cc21 (stereo not given in full),-3.94
12,COc1cc2c(cc1O)CCNC2C (stereo not given),0.0191
13,CC12C(=O)OC(=O)C1(C)C1CCC2O1 (stereo not given),-4.31
14,COc1cc2c(cc1OC)C(C)NCC2 (stereo not given),0.0745
15,CN(C)[C@@H]1C(=O)C(C(N)=O)=C(O)[C@@]2(O)C(=O)C3=C(O)c4c(O)cccc4[C@@](C)(O)[C@H]3C[C@@H]12,0.496
16,OC[C@@H]1CCCN2CCCC[C@H]12,-0.141
17,CCC1CN2CCC1CC2C(O)c1ccnc2ccccc12 (stereo not given),0.33
18,NCC(O)c1cccc(O)c1 (stereo not given),0.434
19,CC(C)C[C@H]1C(=O)N2CCC[C@H]2[C@]2(O)O[C@](NC(=O)[C@@H]3C=C4c5cccc6[nH]cc(c56)C[C@H]4N(C)C3)(C(C)C)C(=O)N12,0.241
20,CCCCCC[C@H]1C(=O)O[C@H](C)[C@H](NC(=O)c2cccc(NC=O)c2O)C(=O)O[C@@H](C)[C@@H]1OC(=O)CC(C)C,-3.29
